Bioassay records as filed in PubChem.
KB-V1 MDR tox: KB-V1 MDR subline cytotoxicity | KB-V1 MDR cells viability, CellTiter-Glo, 72 h | Potency, µM (top dose mostly 46.1 µM), most hits filed as cytotoxic | AID 1347076 | hit rate 3.4% among 400,000; also: % is scaled to controls: 0 for no effect and ±100 for the full control effect; nearly all actives have a fitted effect of over 60% in size
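Drug-selected KB-V1 cells, grown in DMEM lacking phenol red with 10% FBS, receive compound titrations; after three days at 37 degrees C, surviving cell ATP is quantified by CellTiter-Glo luminescence and responses normalized and curve-fitted.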
HT1080 IDH1KD tx: HT-1080 IDH1 knockdown cell toxicity (counter line). HT-1080 IDH1 knockdown viability, ATP luminescence, 48 h. Potency, µM (titrated, usually from 46.1 µM), for the others: at the highest dose activity, negative = toxicity, actives largely listed as cytotoxic. hit rate 2% among 360,000;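 also: 0% = DMSO wells and -100% = cell-free medium wells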
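Luminescent ATP read-out (CellTiter-Glo, 10 min at room temperature) after 48 h compound exposure at 37 °C gave viability of IDH1-knockdown HT-1080 cells. Activity was normalised to DMSO and cell-free wells, then fitted as concentration-response curves.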
HT1080NT lethal: kills 2HG-producing HT-1080-NT fibrosarcoma cells; HT-1080-NT fibrosarcoma viability, CellTiter-Glo ATP luminescence, 48 h; Potency, µM (titrated, usually from 46.1 µM), for the others: top-dose activity, negative = less viability, actives largely listed as cytotoxic; hit rate 1.6% among 360,000;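 also: NT is the 2HG producing partner of a matched IDH1 knockdown line; 0% = DMSO-treated cells and -100% = media-only wells without cells; nearly all actives have a fitted effect of over 55% in size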
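Viability by CellTiter-Glo luminescence after 48 h compound exposure at 37C of HT-1080-NT cells (750/well, RPMI, 5% FBS). % activity scaled between DMSO wells and medium-only wells, then curve-fitted and categorized by curve class.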
KB-3-1 cytotox: KB-3-1 parental cell cytotoxicity | hit rate 1.4% among 400,000 | KB-3-1 viability, CellTiter-Glo ATP luminescence, 72 h | AID 1347075 | Potency, µM (titrated, usually from 46.1 µM), actives largely listed as cytotoxic; also: % is scaled to controls: 0 for no effect and ±100 for the full control effect; nearly all actives have a fitted effect of over 60% in size
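72 h, 37 °C compound treatment of KB-3-1 parental cells; CellTiter-Glo added, 10 min, luminescence read. Data corrected against DMSO-only plates and normalized before curve fitting.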
SW480 rereplic: induces DNA re-replication in SW480 colon adenocarcinoma cells | SW480 DNA re-replication, Hoechst DNA content imaging, 48 h | Potency, µM (doses to about 46.1 µM), without a hit: top-dose re-replication activation, actives largely listed as activators | hit rate 1.8% among 340,000 | AID 624297; also: % of control where 0% means no effect; nearly all actives have a fitted effect of over 55% in size
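First, 250 cells per well were seeded. Next, compound or vehicle (23 nL) was pinned in, plates sat 48 hr at 37 C. Finally Hoechst was added for 40 min before fluorescence scanning.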
MCF10A rereplic: induces DNA re-replication in MCF 10a normal breast cells | MCF 10A DNA re-replication, Hoechst nuclear intensity, 48 h | Potency, µM (series often up to 46.1 µM), for the others: top-dose activity, positive = re-replication, usual class: activators | hit rate 2.9% among 350,000; also: % of control where 0% means no effect; nearly all actives have a fitted effect of over 50% in size
An asterisk follows results filed as active; i = inactive; ? = inconclusive; / = no result shown; [ ] = another dose, or the depositor's remark. Shown are actives, neighbours in structure and some others; about 7.9% of the full set was active somewhere. Calls follow the shape of the dose curve; as a rule, active = well fitted curve in the direction sought with a large enough effect; inconclusive = small, poorly fitted or top-dose-only effect, or another doubt; inactive = no such curve, though single readings can be large; an effect the other way counts as inactive or inconclusive. Potency is read from the fitted curve at half-maximal effect.

SMILES	KB-V1 MDR tox	HT1080 IDH1KD tx	HT1080NT lethal	KB-3-1 cytotox	SW480 rereplic	MCF10A rereplic
COc1cc2c(cc1OC)C(c1ccccc1)N(C(=O)CCl)CC2 (stereo not given)	9.2µM*	?	?	4.11µM*	16.4µM*	16.4µM*
Cc1ccc(-c2nnc3n2N=C(c2ccccc2)CS3)cc1	i	12.2%	5.2%	i	-6.0%	0.7%
CCCCCCCn1c(=O)c(C(=O)OC)c(N)c2ccccc21	14.6µM*	?	?	i	-0.4%	0.3%
CCC(C)[C@@H](C(=O)NCC1CCC(C(=O)O)CC1)n1nnc2ccccc2c1=O (stereo not given in full)	i	6.3%	-0.6%	i	-1.3%	-0.9%
CN1CCN(C(=O)c2ccc(Cl)c(S(=O)(=O)N3CCCCCC3)c2)CC1	?	9.8%	5.6%	i	-4.6%	-9.1%
COc1ccc(N2CCN(CCCNC(=O)c3cc(Nc4ccc(OC)cc4OC)nc4ccccc34)CC2)cc1	?	/	/	i	/	/
CS(=O)(=O)c1nsc2nc(=O)c(/C=C3\C=Nc4ccccc43)c(N)n12	i	4.2%	11.3%	i	-0.4%	3.0%
CCc1ccc(NC(=S)N(Cc2ccc(Cl)cc2)Cc2ccc(C(=O)O)cc2)cc1	i	-15.3%	-9.3%	i	-3.1%	16.4%
CC(=O)c1nn(-c2ccccc2)cc1C(=O)c1cccc(Br)c1	i	-1.4%	-5.9%	i	?	1.64µM*
COc1cccc(C(=O)NCCS(=O)(=O)N(C)C2CCCCC2)c1	11.6µM*	16.1%	4.5%	i	-3.8%	-4.2%
COc1ccc(/C=C2\COc3ccccc3C2=O)cc1OC	i	18.4µM*	11.6µM*	?	?	?
CC1(OCON)CCCc2ccccc21 (stereo not given)	i	0.3%	-1.5%	i	?	-0.1%
NC1=NC(=O)C(Cc2cc(Cl)ccc2Cl)S1 (stereo not given)	i	-10.0%	-7.0%	i	-2.2%	4.6%
Cc1cccc(-c2ccc(NC(=O)C3CCN(CC4CC4)CC3)cc2)c1	i	?	20.6µM*	i	?	?
CCOc1cc(S(=O)(=O)N(Cc2ccccc2)Cc2ccccc2)c(OCC)cc1-n1cnnn1	3.66µM*	-3.5%	2.7%	i	-4.8%	-12.8%
COc1cc(/C=C2/CCc3ccccc3C2=O)cc(OC)c1OC	11.6µM*	-22.8%	-16.7%	?	?	18.4µM*
CCn1c2ccccc2c2cc(CN3CCN(S(=O)(=O)Cc4ccccc4)CC3)ccc21	i	-10.8%	-17.7%	i	22.9%	9.0%
COc1ccc(/C(C)=N/NC(=O)C2C3CCCCC32)c(OC)c1 (stereo not given)	i	25.4%	?	i	-1.2%	0.7%
Cc1ccc(NS(=O)(=O)c2ccc3[nH]c(=O)oc3c2)c(C)c1	i	1.7%	3.9%	i	-7.0%	-1.0%
Cc1ccc(Oc2nc3c(c(=O)n(Cc4ccccc4F)c(=O)n3C)n2C)cc1	11.6µM*	8.0%	-1.7%	i	-6.7%	1.9%
COc1ccc(-c2cn3ccccc3n2)cc1[N+](=O)[O-]	?	-1.6%	-2.7%	i	1.6%	4.1%
CCOc1cc(C2Nc3cccc4cccc(c34)N2)ccc1O	14.6µM*	2.2%	-19.2%	?	?	8.3%
Nc1ccc(C(=O)N2CCCC2)cc1	i	12.5%	8.4%	i	-2.9%	-1.5%
O=C(N/N=C/c1cc(Br)cc(Br)c1O)c1cccc(S(=O)(=O)N2CCOCC2)c1	i	?	-25.9%	?	0.651µM*	-2.4%
CCC(Sc1nc2ccc(C)cc2[nH]1)C(=O)O (stereo not given)	i	0.0%	-2.4%	i	8.1%	-6.8%
SMILES	KB-V1 MDR tox	HT1080 IDH1KD tx	HT1080NT lethal	KB-3-1 cytotox	SW480 rereplic	MCF10A rereplic
CC(CCC(C)C(C)(C)C)[C@@H]1CC[C@H]2C3C[C@H](OS(O)(=S)=S)[C@H]4C[C@H](OS(O)(=S)=S)[C@@H](OS(O)(=S)=S)C[C@]4(C)[C@H]3CC[C@]12C (stereo not given in full) (tested in a mixture with another compound)	i	?	9.2µM*	i	-58.9%	?
CC1C(=O)N(Cc2cn(CCC3OCCO3)nn2)CCS(=O)(=O)N1Cc1ccc(-c2ccc(F)nc2)cc1 (stereo not given)	i	3.9%	3.6%	i	/	/
CC(=O)Nc1ccc(C2Sc3ccccc3NC3=C2C(=O)c2ccccc23)cc1 (stereo not given)	i	/	/	i	/	/
O=C(/C=C/[C@H]1O[C@@H](n2cnc3c(NC(=O)c4ccccc4)ncnc32)[C@H](O)[C@@H]1O)NCC(c1ccccc1)c1ccccc1	i	1.0%	-14.6%	i	/	/
COc1cccc(CNn2cnnc2)c1OCc1ccc(F)cc1	i	14.9%	9.0%	i	-4.6%	-1.0%
O=C(CCCSc1ccccc1)Nc1ccc(Cl)c(S(=O)(=O)N2CCOCC2)c1	2.59µM*	-18.4%	0.7%	?	3.1%	13.7%
COc1ccc(-c2ccc3oc(-c4ccc(OC)cc4)c(-c4ccc(OC)cc4)c3c2)cc1	i	22.6%	11.0%	i	-3.8%	0.8%
CSc1cc(-c2ccc(Cl)cc2)c(C(=O)NN)s1	8.2µM*	?	?	?	?	?
CCCCCCC1CC(CSC(=N)N)OC1=O (stereo not given)	i	9.0%[9.24 µM]	-4.0%	i	-7.3%	?
CSc1nnc2c3cc(F)ccc3n(Cc3ccccc3)c2n1	?	-3.2%	-1.9%	i	-1.6%	0.3%
Oc1ccc(C[C@H]2CN([C@@H](Cc3ccc(O)cc3)CN3CCC[C@@H]3CN3C(=S)NC[C@@H]3Cc3ccccc3)C(=S)N2CC2CCCCCC2)cc1	i	16.4µM*	11.6µM*	?	/	/
CCOC(=O)N1N=C(c2ccccc2)CC1(O)C(C)(F)F (stereo not given)	?	0.6%	6.4%	i	-2.9%	-1.7%
CN1CCN(C(=O)CN(Cc2ccc(Cl)cc2)S(C)(=O)=O)CC1	i	7.9%[9.24 µM]	6.4%	i	-3.2%	-1.3%
Cc1nn(Cc2c(F)c(F)c(F)c(F)c2F)c(C)c1NC(=O)c1ccc(COc2ccccc2Cl)o1	2.59µM*	-13.0%	-1.5%	i	13.2%	15.7%
Nc1ccc2nc(-c3ccccc3)sc2c1	?	?	?	16.4µM*	?	25.9µM*
CCOC(=O)C(=O)NNc1ccc(C)cc1	i	-2.3%	?	i	3.5%	?
Cc1cc(C)c2c(N)c(C(=O)Nc3ccccc3Br)sc2n1	i	-13.2%	-0.9%	i	18.4µM*	5.8µM*
CCS(=O)(=O)c1ccc2oc(SCC(=O)NC34CC5CC(CC(C5)C3)C4)nc2c1	14.6µM*	-7.5%	-8.9%	i	-3.7%	2.9%
CCc1c(C)sc(NC(=O)c2cc(-c3cc(OC)ccc3OC)on2)c1C#N	?	4.4%	7.2%	i	-0.9%	2.59µM*
